# In the library only some 8% were active in any assay of this set; here they are far more common.
# HCMV antiviral: blocks human cytomegalovirus replication; HFF cells, HCMV-luciferase reporter, 72 h; active compounds read low; activity change, negative = inhibition, % at 57.5 µM; hit rate 4.5% among 410,000; in the data active means activity change below about -60%; inconclusive means no clear call, values can overlap the other calls; inactive means above about -39%; further: on the % scale 0 is the no-effect control and ±100 the full control effect
#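 HFF cells seeded 16 h at 37C, treated with compounds, infected with luciferase-reporter HCMV at MOI 1 PFU/cell; luciferase read at 72 h post infection, normalized to buffer-only and Salinomycin controls.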
# Marburg entry inh: inhibitors of Marburg virus binding or cell entry. hit rate 1.8% among 300,000. AID 540276. Potency, µM (titrated, usually from 37.8 µM), for the others: at the top dose activity change, negative = inhibition, hits mostly inhibitors. Marburg virus pseudotyped entry inhibition, cell reporter; calls by dose curve; tested in HEK293 cells; further: potency means the concentration at half of the fitted maximal effect; on the % scale 0 is the no-effect control and ±100 the full control effect
# LASV entry inh: Lassa virus entry inhibition. Lassa virus pseudotype entry inhibition, cell reporter. Potency, µM (doses to about 37.9 µM), for the others: at the top dose activity change, negative = inhibition, usual class: inhibitors. AID 540256. hit rate 1.2% among 300,000; calls by dose curve; tested in HEK293 cells; further: potency means the concentration at half of the fitted maximal effect; on the % scale 0 is the no-effect control and ±100 the full control effect; nearly all actives have a fitted effect of over 50% in size
# SARS PLP yeast: inhibitors of SARS-CoV papain-like protease in yeast. S. cerevisiae expressing SARS-CoV PLpro, growth rescue. Potency, µM (series often up to 32.9 µM), without a hit: at the highest dose activity, positive = growth rescue, hits mostly activators. hit rate 0.19% among 330,000. AID 485353; calls by dose curve; further: potency means the concentration at half of the fitted maximal effect; 0% is about no effect; nearly all actives have a fitted effect of over 55% in size
# FMDV inh: antivirals against foot and mouth disease virus. FMDV antiviral cell-based qHTS. Potency, µM (top dose mostly 57.9 µM), inactives show at the top dose activity change, negative = inhibition, hits mostly inhibitors. hit rate 1.2% among 410,000. AID 1159524; calls by dose curve; tested in HEK293T cells; further: read-out not given here; potency means the concentration at half of the fitted maximal effect; on the % scale 0 is the no-effect control and ±100 the full control effect; nearly all actives have a fitted effect of over 45% in size
# HCV inhibitor: blocks hepatitis C virus | Huh7.5.1 HCVcc-Cre infection, luciferase reporter, 44 h | Potency, µM (highest dose often 41.8 µM), for inactives: at the top dose activity change, negative = inhibition, most hits filed as inhibitors | hit rate 3.4% among 340,000; active means well fitted inhibition curve with a large enough effect; inconclusive means small, poorly fitted or top-dose-only effect, or another doubt; inactive means no such curve, though single readings can be large or run the other way; further: potency means the concentration at half of the fitted maximal effect; on the % scale 0 is the no-effect control and ±100 the full control effect
#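 Seed cells (1,000/well) for 4 h; treat with compound and infect with HCVcc-Cre, moi about 0.5. Incubate 44 h, then detect luciferase activity.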
# * = called active by the depositor; ? = inconclusive; · = no result given; [ ] = remark or other dose.
SMILES,HCMV antiviral,Marburg entry inh,LASV entry inh,SARS PLP yeast,FMDV inh,HCV inhibitor
COC(=O)N1C2CC3(C)CC(=O)CC1(C)C3c1ccccc12 (stereo not drawn),·,4.9%[14.2 µM],·,·,·,·
O=C(O)c1ccc(NC(=S)NC(=O)c2ccc3ccccc3c2)cc1,7.3,-17.2%,9.8%,0.2%,0.8%,9.5%
CCOc1ccc(OCC)c(NC(=O)CSc2nc3ccccc3c(=O)n2C)c1,-70.4*,?,?,1.9%,?,?
COc1ccc(NC(=O)Cn2c(=O)oc3cc(S(=O)(=O)NC(C)C)ccc32)cc1OC,0.0,·,-2.6%[46.1 µM],·,31.6%,·
CN(C)c1ccc(NC(=O)Nc2ccc3c(c2)c(=O)n(C)n3Cc2ccccc2)cc1,-30.0,·,·,·,-13.3%,·
COc1ccc(OC)c(NC(=O)CN(c2ccccc2OC)S(=O)(=O)c2ccc(C)cc2)c1,-100.1*,-22.9%[46.1 µM],?,·,-23.5%,·
COc1ccc(CNC[C@H]2O[C@@H](n3ccc(=O)[nH]c3=O)[C@H](O)[C@@H]2O)cc1OC,-12.9,·,·,·,-2.5%,6.31µM*
C/C(=N\NC(=O)c1ccc(CN2CCc3ccccc3C2)cc1)c1ccccc1O,-96.3*,?,-28.8%[46.1 µM],17.3%,22.4µM*,5.62µM*
COc1ccc2c(c1)C(C)=CC(C)(C)N2S(=O)(=O)c1ccc(C)cc1,-85.9*,?,?,-4.3%,?,-20.0%
O=C(C1CCN(Cc2ccc(F)cc2)CC1)N1CCN(C/C=C/c2ccccc2)CC1,?,?,?,-5.9%,-11.2%,?
Cc1ccc(NC(=O)CSc2nc3c(cc2C#N)C(=O)CCC3)cc1S(=O)(=O)N(C)C,-69.2*,-29.5%,0.0%,-3.1%,?,?
COC(=O)c1cnn(-c2ccc(F)cc2F)c1/C=N/NC(N)=S,-10.9,·,·,1.4%,?,10µM*
COc1ccc(CCNC(=O)CCCn2c(=O)c3ccccc3n(Cc3ccccc3)c2=O)cc1OC,-15.4,-16.1%[46.1 µM],?,·,0.0%,·
CCc1ccc(-c2csc(NC(=O)C3CC(=O)N(c4ccc5c(c4)OCCO5)C3)n2)cc1 (stereo not drawn),-84.3*,?,?,-10.9%,?,11.2µM*
N#C/C(=C(\O)Cc1ccccc1)c1nc2ccccc2[nH]1,1.7,-10.0%,-2.4%,-12.0%,11.4%,-9.3%
CC(C)c1ccc(C(CC(=O)c2ccc(Cl)cc2)C(=O)O)cc1 (stereo not drawn),44.5,?,11.0%,-23.0%,1.0%,18.9%
CC1CCC(NC(=O)C2(C)Cc3ccccc3C(=O)N2Cc2ccccc2Cl)CC1 (stereo not drawn),46.7,-8.0%[46.1 µM],·,·,-15.3%,·
CN(CC(=O)Nc1cccc(F)c1)CC(=O)Nc1cccc(S(=O)(=O)N(C)c2ccccc2)c1,66.7,?,?,·,?,?
O=C(Cc1ccccc1F)Nc1nc(-c2ccc(F)cc2)cs1,-14.4,?,4.47µM*,-6.8%,33.3%,-10.5%
COc1cccc(Cn2c(CNS(=O)(=O)c3ccc(F)c(Cl)c3)nc3cccnc32)c1,-13.8,·,13.4%[46.1 µM],·,46.0%,·
Cc1ccc(S(=O)(=O)N(C)C)cc1NC(=O)C(C)N(C)CCOc1ccc(Cl)cc1 (stereo not drawn),-78.5*,?,?,0.3%,?,10µM*
Cc1cc2sc3ccc(C#CC4(O)CCCCC4)cc3c(=O)c2cc1C,-95.5*,·,·,·,0.0891µM*,-0.9%
O=C1CCN(CCc2ccccc2)CCN1CCSc1ccc(Br)cc1,-2.0,·,·,-2.4%,0.0%,-2.6%
CC1CCN(S(=O)(=O)c2cc(C(=O)N3CCN(c4ncccn4)CC3)ccc2Br)CC1,-64.1*,?,?,5.4%,20µM*,?
CCCCOC(=O)c1ccc(NS(=O)(=O)c2c(C)nc3scc(C)n3c2=O)cc1,-28.3,?,?,·,-24.6%,·
SMILES,HCMV antiviral,Marburg entry inh,LASV entry inh,SARS PLP yeast,FMDV inh,HCV inhibitor
Cc1ccccc1/C=C/c1cc[n+](C)cc1,?,·,·,-1.2%,-5.7%,?
Cc1ccccc1C(=O)Nc1cccc(NC(=O)Cn2cnc3c(=O)n(C)c(=O)n(C)c32)c1,-64.1*,?,?,3.5%,-8.0%,?
CNCC(O)C(O)C(O)C(O)CO (stereo not drawn),25.1,·,·,2.1%,-15.0%,?
O=C(CSc1n[nH]c(-c2ccccc2Cl)n1)N1CCN(c2ccc(F)cc2)CC1,1.5,·,23.6%[46.1 µM],·,0.0%,·
Cc1ccc(-c2nc(S(=O)(=O)c3ccc(C)cc3)c(N3CCCCC3)o2)cc1,20.4,·,?,·,39.4%,·
COc1ccc(/C=C2\SC(=S)N(CCC(=O)N(CCO)Cc3ccccc3)C2=O)cc1OC,-98.8*,·,·,-1.9%,?,?
COc1ccccc1S(=O)(=O)Cc1ccc(C(=O)N2CCN(c3cccc(Cl)c3)CC2)o1,-66.9*,-29.7%,?,4.8%,17.8µM*,12.6µM*
CCC(=O)N1c2ccccc2C(C)(c2ccccc2)CC1(C)C (stereo not drawn),-5.3,-23.7%[46.1 µM],18.2%[46.1 µM],·,0.5%,·
COc1ccc2oc(=O)cc(CN(C)Cc3ccccc3)c2c1,?,?,-22.6%[46.1 µM],-6.4%,-4.7%,7.94µM*
COc1ncccc1C(=O)NC1CCCc2c1cnn2-c1ccc(C)c(C)c1 (stereo not drawn),-23.2,·,·,-9.6%,-40.1%,?
COc1ccc(-c2noc(-c3ccc(N4CCCC4)c([N+](=O)[O-])c3)n2)cc1,?,9.7%[46.1 µM],16.4%[46.1 µM],·,5.1%,·
CCOC(=O)CCc1ccc(NC(=O)/C=C/c2ccc([N+](=O)[O-])o2)cc1,-15.3,?,7.08µM*,·,25.1µM*,?
O=C(CC(c1cccs1)N1Cc2ccccc2C1=O)Nc1ccccc1 (stereo not drawn),-7.1,·,-5.9%[46.1 µM],·,25.9%,·
COc1ccc(-c2cc(C(=O)N/N=C/c3ccc4c(c3)OCO4)c3ccccc3n2)c(OC)c1,-6.9,3.98µM*,2.51µM*,-0.1%,-6.1%,?
COc1ccccc1C(=O)NCCC(=O)Nc1ccc(S(=O)(=O)N2C(C)CCCC2C)cc1 (stereo not drawn),-10.8,·,·,1.4%,-19.4%,10µM*
CC1CCN(S(=O)(=O)c2ccc3c(c2)oc(=O)n3CC(=O)O)CC1,-15.4,·,3.4%[46.1 µM],·,0.2%,·
Cc1ccc(C(=O)n2nc(C)c(S(=O)(=O)N3CCCCCC3)c2C)cc1,5.6,·,23.6%[46.1 µM],·,-7.9%,·
